GLD-1 TGE inh: GLD-1/TGE RNA complex disruptors, primary screen, biochemical, fluorescence polarization; inhibition, % at 5.96 µM; actives 0.44% (n = 320,000); purified GLD-1 + fluorescein TGE RNA; Female germline-specific tumor suppressor gld-1 (Caenorhabditis elegans), Q17339;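 active means percent inhibition above a per-plate cutoff, the plate mean of test compounds plus 3 SD, cut at about 30% in these data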
BCLXL inh: inhibitors of human Bcl-xL, primary screen, biochemical, fluorescence polarization, HTS; Bcl-2-like protein 1 (Homo sapiens), Q07817; GST-Bcl-xL / FITC-Bim BH3 peptide fluorescence polarization; inhibition, % at 10.9 µM; actives 0.7% (n = 320,000); AID 2129, 2009;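 active means inhibition above the mean of all tested compounds plus 3 SD, cutoff set per campaign, cut at about 30% in these data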;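 further: inhibitors lower millipolarization by displacing the labeled peptide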
Target sequence (Q07817 whole entry, looked up): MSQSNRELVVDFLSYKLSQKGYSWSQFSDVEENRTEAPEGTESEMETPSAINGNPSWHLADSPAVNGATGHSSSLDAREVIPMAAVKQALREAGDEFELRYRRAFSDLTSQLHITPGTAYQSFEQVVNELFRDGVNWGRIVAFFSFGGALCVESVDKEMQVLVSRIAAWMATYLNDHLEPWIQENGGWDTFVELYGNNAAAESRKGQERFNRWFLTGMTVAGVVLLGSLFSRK
MCL1 BIM primary: inhibitors of MCL1 binding to BIM-BH3, primary screen, biochemical, fluorescence polarization. Induced myeloid leukemia cell differentiation protein Mcl-1 (Homo sapiens), Q07820. GST-MCL1 / FITC-Bim-BH3 fluorescence polarization. inhibition, % at 10.9 µM. actives 0.68% (n = 320,000);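 active means inhibition above the mean inhibition of all tested compounds plus 3 SD, set per campaign, cut at about 40% in these data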;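 further: higher means more loss of mP so more displacement of Bim peptide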
Target sequence (Q07820 whole entry, looked up): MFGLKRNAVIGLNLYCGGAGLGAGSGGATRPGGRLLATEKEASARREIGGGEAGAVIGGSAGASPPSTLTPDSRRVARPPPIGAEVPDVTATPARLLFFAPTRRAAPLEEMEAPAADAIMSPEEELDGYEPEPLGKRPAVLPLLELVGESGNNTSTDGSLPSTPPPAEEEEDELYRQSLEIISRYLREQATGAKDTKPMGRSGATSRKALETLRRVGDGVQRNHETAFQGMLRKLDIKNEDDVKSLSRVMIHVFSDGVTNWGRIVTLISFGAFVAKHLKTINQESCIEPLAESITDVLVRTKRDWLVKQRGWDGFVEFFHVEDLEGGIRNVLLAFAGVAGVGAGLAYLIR
Mcl1 Bid PPI: Mcl-1/Bid binding inhibitors, primary screen, biochemical, TR-FRET, 1536-well | TR-FRET Mcl-1/Bid-Dy647 peptide binding | inhibition, % at 21.7 µM | actives 0.97% (n = 220,000) | AID 1021, 2008 | Induced myeloid leukemia cell differentiation protein Mcl-1 (Homo sapiens), Q07820;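 active means compounds that cut the binding signal by more than half at the single screening dose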;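 further: His-tagged Mcl-1 with europium anti-His antibody binding Bid BH3 peptide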
Mcl-1 Bim block: inhibitors of Bim peptide binding to Mcl-1, primary screen, biochemical, bead-based flow cytometry, multiplex; Induced myeloid leukemia cell differentiation protein Mcl-1 (Homo sapiens), Q07820; Bim peptide-Mcl-1 binding; actives 0.1% (n = 190,000); inhibition, % at 10 µM; in the data active means inhibition above about 40%
Mcl1 Noxa PPI: Mcl-1/Noxa binding inhibitors, primary screen, biochemical, TR-FRET, 1536-well; AID 1022, 2008; TR-FRET Mcl-1/Noxa peptide binding, 2 h; actives 1.5% (n = 220,000); Induced myeloid leukemia cell differentiation protein Mcl-1 (Homo sapiens), Q07820; inhibition, % at 21.7 µM;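 active means compounds that cut the protein-peptide binding signal by more than 50% relative to plate controls in a single-dose test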;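 further: His-tagged Mcl-1 with rhodamine Noxa BH3 peptide and terbium anti-His antibody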
Each line names hits and unclear results; the compound was inactive in the other large screens. Only some compounds are listed: those with a hit (about 2.3% of all), similar ones and a draw of the others.

COC(=O)c1cc(Br)ccc1NC(=O)Nc1ccc(C)cc1	none (no result: Mcl1 Bid PPI, Mcl-1 Bim block, Mcl1 Noxa PPI)
CCOC(=O)c1sc2nc(NC(=O)COc3ccccc3)sc2c1C	Mcl1 Noxa PPI 55.4
CCOC(=O)C1=C(CC)OC(N)=C(C#N)C1c1ccc(OC)cc1OC (configuration not stated)	none
O=c1c2ccccc2sc2nc(C3CCCCC3)n(Cc3ccco3)c(=O)c12	Mcl1 Bid PPI 67 (no result: GLD-1 TGE inh, BCLXL inh, MCL1 BIM primary)
C=CCn1c(O)c(N=NC(=O)CNC(=O)/C=C/c2ccc(OC)cc2)c2ccccc21	Mcl1 Bid PPI 96 (no result: Mcl-1 Bim block)
CCC(C(=O)OC(C)C)c1ccc2ccccc2c1 (configuration not stated)	none (no result: Mcl1 Bid PPI, Mcl-1 Bim block, Mcl1 Noxa PPI)
COc1cc(C)c(CNc2ccc(OC)c(OC)c2)cc1C	BCLXL inh 36
O=S(=O)(Nc1cc(Sc2cccc3cccnc23)c(O)c2ccccc12)c1ccc(F)cc1	Mcl1 Noxa PPI 51.1
Cc1nc2ccc(C(=O)O)cc2c2c1CC(C)S2 (configuration not stated)	Mcl1 Noxa PPI 51.0
COc1ccc(-c2ccc(-c3nnn(CC(=O)N4CCOCC4)n3)cc2)cc1	none
COc1ccc(C=Nc2cccnc2N)cc1	GLD-1 TGE inh 63.5, BCLXL inh 46.0, MCL1 BIM primary 45.4 (no result: Mcl1 Bid PPI, Mcl-1 Bim block, Mcl1 Noxa PPI)
CCc1ccc(N2CC(C(=O)OCC(=O)Nc3ccc([N+](=O)[O-])cc3)CC2=O)cc1 (configuration not stated)	none (no result: Mcl1 Bid PPI, Mcl-1 Bim block, Mcl1 Noxa PPI)
O=C(NCc1ccccc1)C(=O)Nc1nc(C23CC4CC(CC(C4)C2)C3)cs1	Mcl-1 Bim block 83
C=C(C)C(=O)Nc1cccc(C2=NOC3(C2)C[C@@H](C(N)=O)N(C(=O)c2ccc(Cl)cc2)C3)c1 (some centres not stated)	Mcl1 Noxa PPI 75 (no result: Mcl-1 Bim block)
CNC(=O)c1ccc(CN(C)CC(=O)Nc2ccccc2C(=O)NC2CC2)cc1	none (no result: Mcl1 Bid PPI, Mcl-1 Bim block, Mcl1 Noxa PPI)
O=C(CCl)Nc1nc(-c2ccco2)c(-c2ccco2)s1	Mcl1 Noxa PPI 53
O=C(Cc1ccc(Cl)c(Cl)c1)Nc1cccc(S(=O)(=O)N2CCOCC2)c1	none
O=C(CSc1nc2ccccc2s1)N/N=C/c1cc([N+](=O)[O-])ccc1O	none (no result: Mcl-1 Bim block)
N#Cc1cccc(S(=O)(=O)NCC(=O)OCC(=O)NCc2ccccc2)c1	none (no result: Mcl1 Bid PPI, Mcl-1 Bim block, Mcl1 Noxa PPI)
Cc1ccccc1CN1CCN(S(=O)(=O)c2ccc(F)cc2)CC1	Mcl1 Bid PPI 60
CCN1CCN(CCCNC(=O)CCC(=O)N2CCOc3ccc(Cl)cc32)CC1	none (no result: Mcl1 Bid PPI, Mcl-1 Bim block, Mcl1 Noxa PPI)
O=C1Nc2ccc(Br)cc2/C1=C/C(=O)c1ccc2c(c1)OCO2	Mcl1 Bid PPI 71.7, Mcl1 Noxa PPI 104.6 (no result: Mcl-1 Bim block)
O=C(CCn1cnnn1)Nc1cccc(F)c1	none
CC1CN(C(=O)c2cccc(C(=O)N3CC(C)OC(C)C3)c2)CC(C)O1 (configuration not stated)	Mcl1 Bid PPI 97.1
CN(CC(=O)Nc1ccc(F)c(F)c1F)C(=O)/C=C/c1ccco1	none (no result: BCLXL inh, MCL1 BIM primary, Mcl1 Bid PPI, Mcl-1 Bim block, Mcl1 Noxa PPI)
CCC(C)NC(=O)c1cc2c(=O)[nH]c3ccc(C)cc3c2s1 (configuration not stated)	none (no result: Mcl1 Bid PPI, Mcl-1 Bim block, Mcl1 Noxa PPI)
C/C(=C\c1ccco1)C1C(C#N)=C(N)Oc2n[nH]c(-c3ccccc3)c21 (configuration not stated)	Mcl1 Noxa PPI 69
CCOc1ccc(/C=C2\SC(=S)N(N3C(=O)C4CC4C3=O)C2=O)cc1 (configuration not stated)	none
COc1cccc(/C=c2/s/c(=C(\C#N)C(=O)N3CCOCC3)n(-c3ccccc3)c2=O)c1	Mcl1 Bid PPI 53
COc1ccc(CC(=O)Nc2ccc(S(=O)(=O)N3CCN(C)CC3)cc2)cc1	none (no result: Mcl1 Bid PPI, Mcl-1 Bim block, Mcl1 Noxa PPI)
COc1cc(C(=O)NS(=O)(=O)c2ccccc2C)ccc1Cc1cn(C)c2ccc(NC(=O)OC3CCCC3)cc12	BCLXL inh 37
CCCc1nc2ccccc2c(NC(=O)CN(CC)CC)c1CC	Mcl1 Bid PPI 62
Nc1ccc(C(=O)Nc2nc3ccccc3s2)cc1	none
O=[N+]([O-])c1ccc(-c2nc3ccc([N+](=O)[O-])cc3[nH]2)cc1	Mcl1 Bid PPI 78, Mcl1 Noxa PPI 63
COc1cc(OC)cc(C(=O)N2CCN(S(=O)(=O)c3ccc(Cl)s3)CC2)c1	none (no result: Mcl1 Bid PPI, Mcl-1 Bim block, Mcl1 Noxa PPI)
O=C1SC(SCc2ccccc2Cl)=N/C1=C\c1ccc(C(=O)O)cc1	Mcl1 Noxa PPI 80
CC(C)CCNC(=O)CN(Cc1ccco1)C(=O)CCC(=O)Nc1nccs1	none (no result: Mcl1 Bid PPI, Mcl-1 Bim block, Mcl1 Noxa PPI)
COc1ccc(S(=O)(=O)N2CCCCCC2)cc1C(=O)OCc1cccc(OC)c1OC	none (no result: Mcl1 Bid PPI, Mcl-1 Bim block, Mcl1 Noxa PPI)
COCCN(CC(=O)Nc1cccc(C)c1C)C(=O)c1cc(-c2ccncc2)nc2ccccc12	none (no result: Mcl1 Bid PPI, Mcl-1 Bim block, Mcl1 Noxa PPI)
CC(=O)Nc1cccc(NC(=O)Nc2ccc(C(C)=O)cc2)c1	Mcl1 Bid PPI 94.5
N#C/C(=C\C1=C(N2CCOCC2)C(=C\c2ccc(Cl)cc2)/CC1)C(=O)Nc1ccccc1F	Mcl1 Bid PPI 62
O=S(=O)(Nc1ccc2c(c1)OCCO2)c1cccc2nsnc12	Mcl1 Bid PPI 61
COC(=O)/C=C1\N/C(=N/c2nc(C)c3cc(OC)ccc3n2)NC1=O	BCLXL inh 48 (no result: Mcl1 Bid PPI, Mcl-1 Bim block, Mcl1 Noxa PPI)
CC(=O)C1=C(C)NC(=O)NC1c1ccc(Cl)cc1 (configuration not stated)	Mcl1 Noxa PPI 53.9
COC(=O)CCC(=O)OC1(C)C(=O)C=C2C=C(C3CC3)N(c3cccc(C#N)c3)C=C2C1=O (configuration not stated)	BCLXL inh 47, MCL1 BIM primary 43 (no result: Mcl-1 Bim block)
Cc1ccccc1C(=O)Nc1ccnn1C1CCN(C(=O)c2cnsn2)CC1	none (no result: Mcl1 Bid PPI, Mcl-1 Bim block, Mcl1 Noxa PPI)
COC(=O)CCC(=O)OC1(C)C(=O)C=C2C=C(C3CC3)N(C3CC3)C=C2C1=O (configuration not stated)	none (no result: Mcl-1 Bim block)
Cn1c(=O)n(C)c2cc(N3CCOCC3)c(NC(=O)c3ccc(F)cc3)cc21	none (no result: Mcl1 Bid PPI, Mcl-1 Bim block, Mcl1 Noxa PPI)
Cn1c(CNc2nc(-c3ccccc3)cs2)nnc1SCC(=O)N1CCc2ccccc21	Mcl-1 Bim block 51.0
CSCCC(NC(=O)COc1ccccc1)C(=O)NCCOc1ccccc1 (configuration not stated)	none (no result: Mcl1 Bid PPI, Mcl-1 Bim block, Mcl1 Noxa PPI)
CCn1nc(C(=O)Nc2ccc(S(=O)(=O)Nc3nccs3)cc2)c2ccccc2c1=O	Mcl1 Noxa PPI 64
O=C1CCN(Cc2ccc(O)cc2)CCN1CCO	none (no result: Mcl1 Bid PPI, Mcl-1 Bim block, Mcl1 Noxa PPI)
Cn1c(=O)c2[nH]c(-c3ccccc3O)nc2n(C)c1=O	Mcl1 Noxa PPI 59
CN(Cc1c(O)ccc2c1oc(=O)c1ccccc12)C1CCCCC1	Mcl1 Bid PPI 64.7
COc1ccc(NC(=O)Nc2cccc3ccccc23)cc1S(N)(=O)=O	none (no result: Mcl1 Bid PPI, Mcl-1 Bim block, Mcl1 Noxa PPI)
O=C1NC(=S)S/C1=C\c1ccc(SCc2ccccc2)o1	Mcl1 Noxa PPI 81.1

Bioassay records from PubChem.
